Screening results from PubChem BioAssay.
KB-V1 MDR tox: KB-V1 MDR subline cytotoxicity; hit rate 3.4% among 400,000; AID 1347076; Potency, µM (top dose mostly 46.1 µM), hits mostly cytotoxic; KB-V1 MDR cells viability, CellTiter-Glo, 72 h; note: nearly all actives have a fitted effect of over 60% in size
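Potencies derive from concentration-effect curves fitted to normalized luminescence (CellTiter-Glo) of KB-V1 cells treated for 72 h at 37 degrees C in phenol-red-free DMEM containing 10% FBS.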
ELG1 repair inh: ELG1-dependent DNA repair inhibition | Potency, µM (top dose mostly 46.1 µM), usual class: inhibitors | hit rate 2.3% among 330,000 | AID 504467 | HEK293T ELG1-luciferase reporter, luminescence, 16 h; DNA damage induced by 5-fluorouridine; note: nearly all actives have a fitted effect of over 55% in size
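In this reporter screen, reduction of luminescence relative to DMSO vehicle indicated activity. Compounds and 5-fluorouridine were added together to 2,000 cells per well, incubated for 16 hr at 37 °C, then developed with ONE-Glo.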
MCF10A rerep: induces DNA re-replication in MCF 10a normal breast cells. Potency, µM (top dose mostly 46.1 µM), hits mostly activators. MCF 10A DNA re-replication, Hoechst nuclear intensity, 48 h. hit rate 2.9% among 350,000; note: nearly all actives have a fitted effect of over 50% in size
KB-3-1 cytotox: KB-3-1 parental cell cytotoxicity. KB-3-1 viability, CellTiter-Glo ATP luminescence, 72 h. Potency, µM (highest dose often 46.1 µM), most hits filed as cytotoxic. hit rate 1.4% among 400,000. AID 1347075; note: nearly all actives have a fitted effect of over 60% in size
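Cells are dispensed, compounds pinned in, plates held at 37 °C for 72 h, then CellTiter-Glo is added and luminescence read after 10 minutes. Cell line: parental KB-3-1 in phenol-red-free DMEM, 10% FBS.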
SW480 rereplic: DNA re-replication induction in SW480 cells; SW480 DNA re-replication, Hoechst DNA content imaging, 48 h; Potency, µM (doses to about 46.1 µM), usual class: activators; hit rate 1.8% among 340,000; note: nearly all actives have a fitted effect of over 55% in size
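250 cells/well; 23 nL cpd via pin tool; 48 hr, 37 C, 5% CO2; Hoechst 40 min; imager read of total nuclear intensity, ex 405/em 500-530 nm.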
A number is an active result; ! = not active in a repeat; [ ] = another dose, or the depositor's remark. Most compounds without a hit are left out; they make up all but 8.2% or so of the library. Calls come from the whole dose curve; as a rule, active = well fitted curve in the direction sought with a large enough effect; inconclusive = small, poorly fitted or top-dose-only effect, or another doubt; inactive = no such curve, though single readings can be large; an effect the other way counts as inactive or inconclusive.

How did COc1cc(CCNC2=CC(=O)c3ncccc3C2=O)ccc1O do in these assays?
KB-V1 MDR tox: 7.3µM; MCF10A rerep: inconclusive; KB-3-1 cytotox: 5.8µM; SW480 rereplic: 15µM

How did CS(=O)(=O)c1ccc(C(=O)OCc2nnc(-c3ccc(Cl)cc3)o2)cc1[N+](=O)[O-] do in these assays?
KB-V1 MDR tox: inactive; ELG1 repair inh: inconclusive; MCF10A rerep: 3.7µM; KB-3-1 cytotox: inactive; SW480 rereplic: inconclusive

Results for Cc1ccc(C)c(N2CCN(C(=O)C3CCCCN3S(=O)(=O)c3ccc(F)cc3)CC2)c1 (stereo unspecified) ?
KB-V1 MDR tox: 2.6µM; ELG1 repair inh: inconclusive; MCF10A rerep: inactive; KB-3-1 cytotox: inconclusive; SW480 rereplic: inactive

How did O=C(CCS(=O)(=O)c1ccc(Br)cc1)NCCC1=CCCCC1 do in these assays?
KB-V1 MDR tox: inactive; ELG1 repair inh: inconclusive; MCF10A rerep: inactive; KB-3-1 cytotox: inactive; SW480 rereplic: inactive

What do the screens show for `Cc1cc(S(=O)(=O)NC2CCCCC2)ccc1OCC(=O)NCc1ccccn1`?
KB-V1 MDR tox: 18µM; ELG1 repair inh: inconclusive; MCF10A rerep: inactive; KB-3-1 cytotox: inactive; SW480 rereplic: inactive

What do the screens show for `NC1=NC(S)C2N=CN=C2N1` (stereo unspecified)?
MCF10A rerep: inconclusive; SW480 rereplic: inactive

How did COc1ccc(CCNc2oc(Cc3ccccc3)nc2C#N)cc1OC do in these assays?
KB-V1 MDR tox: inconclusive; ELG1 repair inh: inconclusive; MCF10A rerep: inactive; KB-3-1 cytotox: inactive; SW480 rereplic: inconclusive

How did Cc1cccc(C(=O)NC(C(=O)Nc2ccccc2N2CCOCC2)C(C)C)c1 (stereo unspecified) do in these assays?
KB-V1 MDR tox: inactive; ELG1 repair inh: inactive; MCF10A rerep: inactive; KB-3-1 cytotox: inactive; SW480 rereplic: inactive

How did CC(=O)Nc1ccc(-c2ccnc3c2CC(C(=O)NCc2ccccc2)O3)cc1 (stereo unspecified) do in these assays?
KB-V1 MDR tox: 1.3µM; KB-3-1 cytotox: 0.065µM

How did Cc1ccc(S(=O)(=O)N2C[C@H]3C(=O)C[C@@H](c4ccc(Cl)cc4)N(S(=O)(=O)c4ccccc4C)[C@H]3C[C@H]2c2ccccc2)cc1 do in these assays?
KB-V1 MDR tox: inactive; KB-3-1 cytotox: inactive

Results for O=C(NCC(c1ccc2c(c1)OCO2)N1CCN(c2ccccc2F)CC1)c1ccccc1F (stereo unspecified) ?
KB-V1 MDR tox: inactive; KB-3-1 cytotox: inactive

Results for CCOc1ccc(-c2n[nH]c(C)c2-c2ccccc2OC)c(O)c1 ?
KB-V1 MDR tox: inactive; ELG1 repair inh: inconclusive; MCF10A rerep: 13µM; KB-3-1 cytotox: inconclusive; SW480 rereplic: inconclusive

Results for CCOc1ccc(CCNc2nc3ccccc3n3cnnc23)cc1OCC ?
KB-V1 MDR tox: inconclusive; ELG1 repair inh: 20.6µM; MCF10A rerep: inconclusive; KB-3-1 cytotox: inactive; SW480 rereplic: inactive

How did O=C(Nc1nc(-c2ccccc2)c(C(=O)c2ccccc2)s1)c1ccc(S(=O)(=O)N2CCCC2)cc1 do in these assays?
KB-V1 MDR tox: 3.7µM; ELG1 repair inh: inconclusive; MCF10A rerep: inconclusive; KB-3-1 cytotox: 16µM; SW480 rereplic: inactive

What do the screens show for `Cc1cccc(S(=O)(=O)c2c(N)n(/N=C/c3ccco3)c3nc4ccccc4nc23)c1`?
KB-V1 MDR tox: 3.7µM; ELG1 repair inh: inactive; MCF10A rerep: inconclusive; KB-3-1 cytotox: inactive; SW480 rereplic: inactive

How did CC[C@]1(C(=O)OC)[C@H]2C(=O)N(Cc3ccccc3)C(=O)[C@H]2[C@H]2CN(C)C(=NCc3ccccc3)N21 do in these assays?
KB-V1 MDR tox: inactive; ELG1 repair inh: inactive; MCF10A rerep: inactive; KB-3-1 cytotox: inactive; SW480 rereplic: inactive

What do the screens show for `Fc1ccc(NC(=S)NCc2cccs2)cc1`?
KB-V1 MDR tox: 18µM; ELG1 repair inh: inactive; MCF10A rerep: inactive; KB-3-1 cytotox: inconclusive; SW480 rereplic: inconclusive

What do the screens show for `COc1ccccc1/C=C/C(=O)c1cc(Br)ccc1OC(=O)c1ccco1`?
KB-V1 MDR tox: inconclusive; MCF10A rerep: 10µM; KB-3-1 cytotox: inconclusive; SW480 rereplic: inconclusive

How did O=C(C[n+]1cccc2cccc(O)c21)c1ccc2ccccc2c1 do in these assays?
KB-V1 MDR tox: inactive; KB-3-1 cytotox: inactive

What do the screens show for `CN(C)c1ccc(Nc2ncnc3ccc(Br)cc23)cc1`?
KB-V1 MDR tox: inconclusive; ELG1 repair inh: 8.2µM; MCF10A rerep: inactive; KB-3-1 cytotox: inactive; SW480 rereplic: inactive

How did CCCOc1ccc2nc(NC(=O)OC)[nH]c2c1 do in these assays?
ELG1 repair inh: inconclusive; MCF10A rerep: 4.6µM; SW480 rereplic: 2.9µM

Results for Cc1cc(C)c(NC(=O)CSc2nnc(Cc3cccn3C)n2-c2ccc(F)cc2)c(C)c1 ?
KB-V1 MDR tox: 23µM; ELG1 repair inh: inactive; MCF10A rerep: inactive; KB-3-1 cytotox: inactive; SW480 rereplic: inactive

How did Cc1ccc(C)c(S(=O)(=O)N2CCCC2CNC(=O)C(=O)NC2CCCCCC2)c1 (stereo unspecified) do in these assays?
KB-V1 MDR tox: inactive; ELG1 repair inh: inactive; MCF10A rerep: inactive; KB-3-1 cytotox: inactive; SW480 rereplic: inactive

Results for CCN1CCN(Cc2ccc(NC(=O)c3cc(NC(=O)c4cc(C)on4)cc(OC)c3)cc2C(F)(F)F)CC1 ?
KB-V1 MDR tox: inconclusive; ELG1 repair inh: inactive; MCF10A rerep: inactive; KB-3-1 cytotox: inconclusive; SW480 rereplic: inconclusive

What do the screens show for `Cc1nnc(SCCn2c(N3CCN(Cc4ccccc4)CC3)nc3c2c(=O)[nH]c(=O)n3C)s1`?
KB-V1 MDR tox: inconclusive; ELG1 repair inh: inconclusive; MCF10A rerep: inactive; KB-3-1 cytotox: inactive; SW480 rereplic: inactive

Results for COc1ccc(CCNC(=S)NC(=O)c2ccc(Br)cc2)cc1OC ?
KB-V1 MDR tox: inconclusive; ELG1 repair inh: inconclusive; MCF10A rerep: inconclusive; KB-3-1 cytotox: inactive; SW480 rereplic: inactive

How did O=C(Nc1ccc(Oc2ccc(S(=O)(=O)N3CCOCC3)cn2)cc1)c1ccco1 do in these assays?
KB-V1 MDR tox: 18.4µM; ELG1 repair inh: inconclusive; MCF10A rerep: inactive; KB-3-1 cytotox: inactive; SW480 rereplic: inactive

How did O=c1c2c3c(sc2ncn1-n1cccc1)CCCCC3 do in these assays?
KB-V1 MDR tox: inconclusive; ELG1 repair inh: inconclusive; MCF10A rerep: inactive; KB-3-1 cytotox: inactive; SW480 rereplic: inactive

What do the screens show for `CNC1CC(N)[C@H](O)[C@@H](O[C@@H]2OC(CO)C3OC4(OC(C(N)CO)C(O)C(O)C4O)O[C@@H]3[C@H]2O)C1O` (stereo partly specified)?
MCF10A rerep: inactive; SW480 rereplic: inactive

Results for CCS(=O)(=O)c1nnnn1-c1ccccc1S(C)(=O)=O ?
KB-V1 MDR tox: inactive; ELG1 repair inh: 15µM; MCF10A rerep: inconclusive; KB-3-1 cytotox: inactive; SW480 rereplic: inconclusive
